PBM binding z-score data for 40 sequences are collected here from the supplement of paper PMC6555819.

For the assay, the system named is VDR:RXRa (NR concentration 270 nM, RXRa partner concentration 90 nM). The assay can be described thus: PBM binding z-score (relative to random genomic background probes); higher = stronger binding; sequences stand for … in GC…GCGATTGACAGCGTAGAATGAAGG
Here is the method: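 Protein-binding microarray (Agilent 4x180K custom design, double-stranded 60-nt probes: 5' GC cap, 34-nt variable region, 24-nt constant primer region; full probe sequence given). Purified or IVT nuclear receptor:RXRα heterodimers (3:1 NR:RXRα, mostly 270:90 nM) or homodimers were incubated for 1 h in PBS with 2% milk and no ligand, then detected with Alexa488 antibodies. Fluorescence from o1-orientation probes (~5 replicates averaged) was converted to z-scores against 500 random hg19 background probes. Variable regions are seed direct-repeat (DR0–DR5) sites, all their single-nucleotide variants and half-site ablations.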
Turning to ACTTACCGGTCAACGAGGTTATAGCACGCGTATA, the PBM binding z-score was 6.19.

In turn, ATATGTAGGTTATCGGGTCATTCACTTTGCGCAT displayed a PBM binding z-score of 3.73.

In the case of CGTCAAAGTTCAAATAAGGTAACGTAAAGCACGC, the PBM binding z-score is 4.74.

For the sequence ACTATTAGTTGAGACGAGAGCAACCGATAGGTTG, the PBM binding z-score was 0.00985.

With TCTAGTTGGTCCAAGGTCACACACTCGAAATGCG, the PBM binding z-score amounted to 3.77.

Take CGTCCAAGGTCAAGGCTAGGTCAGTGAAAGCATT: the PBM binding z-score was 5.06.

TCTGCTAGGTCAGTCGGTCAGCTAACGAGCTGCC came in with a PBM binding z-score of 0.139.

CAAACTAGGTCATAGGTCAAAGTCGAGCCAACCA returned a PBM binding z-score of 4.9.

Sequence TAGCCTAGGTCATGGGGGCCAGTATAGTGTCGGC came in with a PBM binding z-score of 5.43.

For CGTCCAAGGTCAAGGTCAGTGACAGAGACTCGAA, the PBM binding z-score was found to be 4.83.

Consider CAGCCTAGGTCAGGGCAAGTATAGGAGGAACGTT, for which the PBM binding z-score was 0.782.

Take GGAACGAGGGCAACTTGATAGCAGAGTTTGATGG: the PBM binding z-score was 0.718.

For CGTCGAAGGTCAGCAGGTCAGTGAAAGCGACGTG, the PBM binding z-score was found to be 3.61.

The sequence CAAACTAGGTCACGAAAGGCCAAAGTCGAATGAC displayed a PBM binding z-score of 4.15.

For TCTCGGAGGACACAAAAGGTCAGAGCTCGACATC, the PBM binding z-score worked out at 3.17.

For CCTACCGGGCCAAAAAGGTCATTGATGCCGATAA, the PBM binding z-score is 5.13.

As for AGAACGCGGGCACGCTGAGTTGATAGCAGAGTAG, the PBM binding z-score is -0.403.

CGTCCAAGGTCAATGCTAGGTCAGTTAAAGCATT gave a PBM binding z-score of 5.01.

ACTATTAGTTGGGACGAGGGCAACCGATAGGTTG displayed a PBM binding z-score of 0.564.

CGTCCAAGGTCAGAAGGTCAGTGAAAGCGACGTG returned a PBM binding z-score of 4.14.

Regarding TATACAGGGTCAGAGGCCAGAGTACGAATGTCGA, the PBM binding z-score was 3.24.

CAACCTAGGTCAAGAGGTCAAAGTCCGCTTCCCG returned a PBM binding z-score of 6.21.

Turning to GGAACGAGGGCATTCGAGCTGATAGCATGGCGAT, the PBM binding z-score is 0.809.

Take GCTAGCAGGCCATTTGTGTCACTCAATGACGGGC: the PBM binding z-score was -0.481.

Take ACAGACAGGTGAGTGATGGTAACTCAGCTGGACG: the PBM binding z-score is -0.122.

For the sequence TAGCCTAGGTCATTCAGAGGCCAGTATAGAAAGC, the PBM binding z-score turned out to be 2.84.

In turn, CGTCCAAGGTCATAGGAGGCCAGTGAAGACAGAT yielded a PBM binding z-score of 4.93.

For the sequence GCTGCTAGGTCAGGTTGGTCAGTTAACGGGTACG, the PBM binding z-score came to 1.02.

Consider TCGAGTAGGCTACCAATGGGGCATTCAGCTTTCT, for which the PBM binding z-score is -0.442.

For GATACAGGGTCAGCTAGAGACCAGAGTATGGAAA, the PBM binding z-score stood at 2.23.

Turning to AGTTAAAGTTCAGGACGAGGTAACGTAAAGCACG, the PBM binding z-score is 3.01.

Turning to CGAACTAGGTCATTGCCAGGACAGTGAATAGTAA, the PBM binding z-score is 2.42.

On to AGTCAAAGTTCATCTAGGTGACGTAAGATATGCT, for which the PBM binding z-score was 4.96.

TCGAGTAGGTCACCAATGGGGCATTCAGCTTTCT registered a PBM binding z-score of 2.62.

In turn, ATCGAAAGGTCGAAGAGGTGAGTATACACCGTTT came in with a PBM binding z-score of 4.47.

Take ACTAGCAGGCCAAGGATCACTCAAGATTAGTCCG: the PBM binding z-score is -0.428.

As to CCTTCTAGGTCATGGTCAGCTAATCTACAGTATG, the PBM binding z-score came to 2.07.

ATCGAAAGGTCGACGAAGTGAGTATACACCGTTT yielded a PBM binding z-score of 2.27.

CGAACTAGGTCAGAACAGGACTGTGAAGGATGAT yielded a PBM binding z-score of 0.0454.

As for TAGCCTAGGTCAGATCGGGCCAGTAAACGCTATA, the PBM binding z-score is 0.5.
